Measured values from PubChem BioAssay (Tox21).
Inconclusive results are not listed. A call without a number means that no potency is given here. Active and inactive are the calls of the source. Calls follow the shape of the full dose curve.

Experiment: qHTS assay for small molecule agonists of the antioxidant response element (ARE) signaling pathway - cell viability counter screen (AID 743203); also: nearly all actives have a fitted effect of over 55% in size
Conditions: ARE-bla HepG2 viability, CellTiter-Glo luminescence, 16 h; series mostly up to 73.3 µM
Source text: National Center for Advancing Translational Sciences [NCATS]
NIH Chemical Genomics Center [NCGC]
U.S. Environmental Protection Agency [EPA]
National Institutes of Environmental Health Sciences [NIEHS]
National Toxicology Program [NTP]
U.S. Food and Drug Administration [FDA]
Oxidative stress has been implicated in the pathogenesis of a variety of diseases ranging from cancer to neurodegeneration. The antioxidant response element (ARE) signaling pathway plays an important role in the amelioration of oxidative stress. The CellSensor ARE-bla HepG2 cell line (Invitrogen) can be used for analyzing the Nrf2/antioxidant response signaling pathway. Nrf2 (NF-E2-related factor 2) and Nrf1 are transcription factors that bind to AREs and activate these genes. The CellSensor ARE-bla Hep G2 cell line contains a beta-lactamase reporter gene under control of the Antioxidant Response Element (ARE) stably integrated into HepG2 cells. The activation of the report gene under culture conditions can be detected by fluorescence intensity. This cell line has been used to screen the Tox21 10K compound library to identify agonists that induce oxidative stress. The cytotoxicity of the Tox21 compound library against the ARE-bla cell line was tested in parallel by measuring the cell viability using CellTiter-Glo assay (Promega, Madison, WI) in the same wells.
Tox21 Assay Protocol Summary:
ARE-bla HepG2 cells were dispensed at 2,000 cells/5 ul/well in 1536-well white wall/solid bottom plates using a Multidrop Combi (ThermoFisher Scientific, Waltham, MA) dispenser. After the assay plates were incubated at 37C/5% CO2 for 5 hrs, 23 nL of compounds dissolved in DMSO, positive controls or DMSO only was transferred to the assay plate by a pintool work station (Kalypsys, San Diego, CA). The plates were incubated at 37C/5% CO2 for 16 hrs, followed by addition of 4 ul/well of CellTiter-Glo reagent into the assay plates using a Flying Reagent Dispenser (Aurora Discovery, San Diego, CA). After 30 min incubation at room temperature, the luminescence intensity in the assay plates was measured using a ViewLux (PerkinElmer, Shelton, CT) plate reader.
Potency is read from the fitted curve at half-maximal effect.

Row | Compound | Potency
1 | CCCCCCCCCCCCCCC[C@H](O)[C@@H](N)CO | inactive
2 | C=CCOC(=O)/C=C\C(=O)OCC=C | inactive
3 | C[C@@H]1C[C@H]2[C@@H]3CCC4=CC(=O)C=C[C@]4(C)[C@@]3(F)[C@@H](O)C[C@]2(C)[C@@]1(O)C(=O)CO | inactive
4 | CCC(C(=O)OCCN(CC)CC)c1ccccc1 (stereo not given) | inactive
5 | CCCOC(=O)c1ccc(C(=O)OCCC)nc1 | inactive
6 | CCCCCCCC/C=C\CCCCCCCC(=O)OC(CO)CO | inactive
7 | CCn1nc(C)c2c1C(=O)NCC(c1ccc(O)cc1)=N2 | inactive
8 | CO[Si](C)(OC)OC | inactive
9 | CC(C)=CC=O | inactive
10 | CO[C@@]12[C@H](COC(N)=O)C3=C(C(=O)C(C)=C(N)C3=O)N1C[C@@H]1N[C@@H]12 | 16.8 µM (active)
11 | Cc1ccnc2ccccc12 | inactive
12 | CC(=O)Oc1ccc2c(c1)CC[C@@H]1[C@@H]2CC[C@]2(C)[C@@H](O)CC[C@@H]12 | inactive
13 | O=C(Nc1ccccc1)Nc1ccccc1 | inactive
14 | Cc1cc(O)c2c(O)c3c(O)cccc3cc2c1 | inactive
15 | O=C(O)c1c(O)c(-c2ccccc2)nc2ccccc12 | inactive
16 | ON(Cc1ccccc1)Cc1ccccc1 | inactive
17 | C[Si](NC1CCCCC1)(NC1CCCCC1)NC1CCCCC1 | inactive
18 | Cc1ccc(/C=N/n2c(-c3ccccc3)csc2=S)cc1 | inactive
19 | CNC(=S)NC | inactive
20 | CC(=O)OCC(=O)[C@H]1CC[C@H]2[C@@H]3CCC4=CC(=O)CC[C@]4(C)[C@H]3CC[C@]12C | inactive

Row | Compound | Potency
21 | Nc1ccc(C(=O)OCCCOC(=O)c2ccc(N)cc2)cc1 | inactive
22 | Cc1c(C(=O)NN2CCCCC2)nn(-c2ccc(Cl)cc2Cl)c1-c1ccc(Cl)cc1 | 23.7 µM (active)
23 | CCOC(=O)[C@@H](C)Oc1ccc(Oc2nc3ccc(Cl)cc3o2)cc1 | inactive
24 | C[N+]1(C)CCC(=C(c2ccccc2)c2ccccc2)CC1 | inactive
25 | CCCCN(CCCC)C(=S)SSC(=S)N(CCCC)CCCC | inactive
26 | CCOCCn1c(C2CCN(CCc3ccc(C(C)(C)C(=O)O)cc3)CC2)nc2ccccc21 | inactive
27 | CC1CC(=O)NN=C1c1ccc(NCC(C)(C)NCC(O)COc2cc(Cl)ccc2C#N)cc1 (stereo not given) | inactive
28 | O=Cc1c(Cl)cccc1Cl | inactive
29 | CCCCC1C(=O)N(c2ccccc2)N(c2ccc(O)cc2)C1=O (stereo not given) | inactive
30 | COC(=O)CC(=O)C(C)(C)C | inactive
31 | Cc1cc(O)c(C(C)C)cc1Cl | inactive
32 | CC(=O)Nc1ccc(N)cc1 | inactive
33 | CCCOc1ccc(S(=O)(=O)N2CCN(CC)CC2)cc1-c1nc2c(CC)n(Cc3ccccn3)nc2c(=O)[nH]1 | inactive
34 | CCc1cccc(N(C)C(N)=Nc2cccc3ccccc23)c1 | inactive
35 | C1COCO1 | inactive
36 | CCCCCCOC(=O)C(C)C | inactive
37 | CC(C)OCC1CO1 (stereo not given) | inactive
38 | CC[C@@H]([C@H](C)O)n1ncn(-c2ccc(N3CCN(c4ccc(OC[C@@H]5CO[C@@](Cn6cncn6)(c6ccc(F)cc6F)C5)cc4)CC3)cc2)c1=O | inactive
39 | O=C1NCCN1 | inactive
40 | Cc1cc(C(=C2C=CC(=Nc3ccc(S(=O)(=O)O)cc3S(=O)(=O)O)C=C2)c2ccc(Nc3ccc(S(=O)(=O)O)cc3)cc2)ccc1N | inactive
